Experimental data taken from PubChem BioAssay AID2462 (Broad Institute, 2010).
Screen size: about 330,000 compounds; about 220 (0.067%) were called active. The list comes from a sample in which actives are over-represented; it also holds similar structures and randomly drawn compounds. Unmarked numbers belong to inactive results.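 Rule for the calls: active = over half of replicate activation scores above 10%, or exactly half above 10 with the replicate mean above 10; inconclusive = replicate mean below 10 yet half the replicates above 10; inactive = over half of replicates below 10.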

Assay: inducers of caspase signal in A1-primed MEFs – cell-based, luminescence, HTS, A1 inhibitor project, primary screen (AID 2462)
Conditions: MEF A1-2A-BIM cells, Caspase-Glo 3/7 luminescence, 3 h; active compounds read high; percent of clofoctol response, vehicle zero; concentration not given here

SMILES	caspase activation
CC(C)(O)C#Cc1ncc(C(F)(F)F)cc1Cl	0.0403%
COc1ccc(CNC(=O)c2cc(C(=O)C3CC3)c[nH]2)cc1	-0.0151%
NC1=NC(=O)C(Cc2cccc(Cl)c2)S1 (stereo unspecified)	-0.108%
CSc1cc(C)[nH]c(=O)n1	-0.248%
COCCn1c(N)c(NCc2ccccc2)c(=O)[nH]c1=O	-0.132%
O=C(c1cc2ccccc2o1)N1CCN(S(=O)(=O)c2ccc(Cl)s2)CC1	-0.105%
Cc1ccc(S(=O)(=O)N2CCN(C(=O)CN3C(=O)NC(C)(c4ccc(Cl)cc4)C3=O)CC2)c(C)c1 (stereo unspecified)	-0.688%
COc1ccc(CNC(=O)c2ccc(NS(=O)(=O)c3ccc4[nH]c(=O)[nH]c4c3)cc2)cc1OC	-0.468%
CC(C)N(C(=O)CN1CCN(S(=O)(=O)c2ccc(Br)s2)CC1)C(C)C	1.33%
CC1(C)COC(c2cccn2Cc2ccccc2Cl)=N1	-0.0448%
O=C1Nc2c(Br)cc(Br)cc2C1(O)N1CCOCC1 (stereo unspecified)	-1.16%
CN(C(=O)c1cccc(NC(=O)C2CCN(C(=O)OC(C)(C)C)CC2)c1)C1CCC1	0.788%
N#CCSc1nc(-c2ccccc2)nc2ccc(F)cc12	1.31%
O=C(NNS(=O)(=O)c1c(F)cc(F)c(Cl)c1F)C12CC3CC(CC(C3)C1)C2	0.494%
CCOC(=O)c1c(C)n(C)c2ccc(OC)c(NS(=O)(=O)CC)c12	-0.135%
COCCNc1ccc(-c2n[nH]c(=O)c3ccccc23)cc1[N+](=O)[O-]	-1.33%
O=C(NC(=S)Nc1ccc2oc(=O)ccc2c1)c1ccc(-c2cccc(Cl)c2Cl)o1	0.568%
CC(NCC(=O)Nc1ccccc1C(=O)NC1CC1)c1ccccc1Cl (stereo unspecified)	0.355%
O=C(CN(Cc1ccccc1)C(=O)CCC(=O)Nc1ccccn1)NCCc1ccccc1	-0.282%
Cc1[nH]n(-c2ccccc2)c(=O)c1/C=N/NC(=O)c1ccoc1C	-3.41%
COC(=O)c1ccc(/C=C/c2c(-c3ccc(OC)cc3)sc3ccccc23)cc1	0.0613%

SMILES	caspase activation
ON=C1/C(=N\O)CC2(C/C1=N/O)OCCO2	0.622%
Cc1c(C(=O)NNC(=O)c2ccncc2)oc2ccccc12	-1.06%
Cc1c2cn[nH]c(=O)c2c(C)n1Cc1ccc(F)cc1	-0.558%
COc1ccc(OCC(=O)NN2Cc3ccccc3C2=N)cc1	1.26%
COc1cc(-c2nnc(NC(=O)C3=COCCO3)o2)cc(OC)c1OC	0.457%
COc1cc2c(cc1OC)C(C(=O)Nc1cc(C)c(OC)c(C)c1)CC(=O)N2 (stereo unspecified)	0.803%
CCCCCn1c(=O)c(C(=O)OCC)c(Cl)c2ccccc21	0.0442%
Cc1ccc(C(=O)Nc2nnc(C3=COCCO3)o2)cc1C	44.6% (active)
COc1ccc(C(=O)NCc2ccc(Cl)cc2)cc1S(=O)(=O)N1CCCC1	-0.377%
CC(C)C[C@H](NC(=O)N1CC(=O)Nc2ccccc21)C(=O)N[C@H](Cc1ccccc1)C(=O)O	0.252%
Cc1ccc(CC2C(=O)N(c3ccc(F)cc3)C(=O)C2C)cc1 (stereo unspecified)	0.618%
O=c1c2ccccc2ccc2ccc(P(=O)(O)O)cc12	0.843%
CCOC(=O)/C(=C\c1ccc([N+](=O)[O-])cc1)C(=O)c1cc(C(C)=O)c(Nc2ccccc2)s1	46.4% (active)
CC1=C(C(N)=O)C(c2sccc2C)n2nnnc2N1 (stereo unspecified)	-0.851%
CC(NC(=S)Nc1ccccc1)C1COc2ccccc2O1 (stereo unspecified)	-0.247%
OCCC1CN(Cc2cnc(-c3ccccc3)s2)CCN1CCc1ccccc1 (stereo unspecified)	0.493%
COc1ccc(C2C(C#N)=C(N)Oc3cc(N)ccc32)cc1OC (stereo unspecified)	0.292%
CCOc1ccccc1-n1c(SCC(=O)NCc2ccco2)nnc1-c1ccncc1	-0.681%
COc1ccc(N2CCN(C(=O)CCSCc3ccccc3F)CC2)cc1	-0.325%
Cc1ccc(NCc2n[nH]c(=S)n2-c2ccccc2)cc1Cl	-0.072%
